The values below come from PubChem BioAssay (NCATS).

Results filed as inconclusive are left out. The source made the active and inactive calls. The call rests on the fitted dose curve; in most records, active means well fitted curve in the direction sought with a large enough effect; inconclusive means small, poorly fitted or top-dose-only effect, or another doubt; inactive means no such curve, though single readings can be large; an effect the other way counts as inactive or inconclusive.

A short description of assay [1]: Quantitative High-Throughput drug screen in 47 multiple myeloma cell lines against the NCATS MIPE library collection: KMS12PE_JCRB cell viability assay (AID 1918972). Further: nearly all actives have a fitted effect of over 30% in size.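 On viability: 100% = DMSO only wells and 0% = wells with media alone.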 A digest of the protocol: (§1)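 Viability readout: CellTiter-Glo luminescence following 5 min room-temperature incubation with reagent. Prior exposure: 48 h, 37C, humidified 5% CO2, 500 cells per well.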

The nature of assay [2]: Quantitative High-Throughput drug screen in 47 multiple myeloma cell lines against the NCATS MIPE library collection: KMS20_JCRB cell viability assay (AID 1918973). Further: nearly all actives have a fitted effect of over 45% in size. The gist of the method:
as §1

Assay [3] can be described thus: Quantitative High-Throughput drug screen in 47 multiple myeloma cell lines against the NCATS MIPE library collection: KMS26_JCRB cell viability assay (AID 1918975). Further: nearly all actives have a fitted effect of over 45% in size. A digest of the protocol: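 Relative luminescence from CellTiter-Glo served as the viability signal, referenced to DMSO-treated (100%) and cell-free medium (0%) controls. Treatment lasted 48 hours at 37C with 500 cells per well.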

Assay [4] is described as follows: Quantitative High-Throughput drug screen in 47 multiple myeloma cell lines against the NCATS MIPE library collection: MMM1_PLB cell viability assay (AID 1918976). Further: nearly all actives have a fitted effect of over 35% in size. The gist of the method:
(§2)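 Cells were exposed to library compounds for 48 hours, after which ATP was measured by CellTiter-Glo. Signal was taken as median relative luminescence units.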

The nature of assay [5]: Quantitative High-Throughput drug screen in 47 multiple myeloma cell lines against the NCATS MIPE library collection: MOLP8_DSMZ cell viability assay (AID 1918977). Further: nearly all actives have a fitted effect of over 45% in size. The gist of the method:
as §2

Assay [6] in a line: Quantitative High-Throughput drug screen in 47 multiple myeloma cell lines against the NCATS MIPE library collection: NCIH929_DSMZ cell viability assay (AID 1918978). Further: nearly all actives have a fitted effect of over 35% in size. The gist of the method:
as §2

Assay [7] can be described thus: Quantitative High-Throughput drug screen in 47 multiple myeloma cell lines against the NCATS MIPE library collection: OCIMY1_PLB cell viability assay (AID 1918979). Further: nearly all actives have a fitted effect of over 35% in size.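 On viability: 100% = DMSO-only wells and 0% = cell-free media-only wells.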 A digest of the protocol: as §2
Assay [8] is described as follows: Quantitative High-Throughput drug screen in 47 multiple myeloma cell lines against the NCATS MIPE library collection: MM1S_ATCC cell viability assay (AID 1918980). Further: nearly all actives have a fitted effect of over 45% in size. The gist of the method:
as §2

The nature of assay [9]: Quantitative High-Throughput drug screen in 47 multiple myeloma cell lines against the NCATS MIPE library collection: KMS21BM_JCRB cell viability assay (AID 1918974). To be noted: ATP luminescence, 48 h; viability: at 45.8 µM (top of the series). A digest of the protocol:
as §1
Potency means the concentration at half of the fitted maximal effect.

With `c1ccc(CCCN2CCN(CCOC(c3ccccc3)c3ccccc3)CC2)cc1`, the Potency result in assay [1] is “inactive”. For the same compound, the Potency is 13.2 µM (active) in assay [2]; 26.4 µM (active) in [3]; 18.7 µM (active) in assay [4]; 20.9 µM (active) in assay [5]; 23.5 µM (active) in assay [6]; 23.5 µM (active) in assay [7].

As for `CCOC(=O)c1c(C(C#N)=CN)c2ccc(Cl)c(Cl)c2n1C`, the Potency result in assay [1] and in assay [7] was “inactive” throughout. The Potency in assay [8] is 23.5 µM (active).

Consider `C#C[C@]1(O)C=C[C@@H]2[C@@H]3CCC4=CC(=O)CC[C@@H]4[C@H]3CC[C@@]21CC`, for which the Potency result in [2], in [3], in assay [5], in [6], in assay [7] and in assay [8] was “inactive” throughout.

As to `CC[C@H]1C=CC=CC[C@@H](C)[C@H](O)[C@@](C)(O)C(=O)[C@@H](C)[C@H](O)[C@@H](C)C(=O)[C@@H](C)[C@H](O)[C@@H](C)C=CC(=O)O[C@@H]2[C@@H](C)[C@H](CC1)O[C@]1(CC[C@H](C)[C@H](C[C@@H](C)O)O1)[C@H]2C`, the results for the Potency in [3], in [4] and in assay [6] were 10.5 µM (active), 0.0059 µM (active) and 0.0296 µM (active), respectively.

Regarding `C=C[C@@H]1CN2CCC1C[C@@H]2[C@@H](O)c1ccnc2ccccc12` (some centres not stated), the Potency is 7.43 µM (active) in assay [1], 18.7 µM (active) in assay [4], 18.7 µM (active) in [6] and 13.2 µM (active) in [8]. The Potency result in [7] is “inactive”.

As for `C[C@]12CC[C@@H]3[C@@H](CCC4=CC(=O)CC[C@@H]43)[C@@H]1CC[C@@H]2OC(=O)CCc1ccccc1`, the Potency result in [7] and in [8] was “inactive” throughout.

`O=C1CCC[C@@H]2[C@H]3CCCN4CCC[C@@H](CN12)[C@@H]34`: the Potency result in assay [3] and in assay [6] was “inactive” in each case.

As for `C[C@]12CC[C@H](O)CC1=CC[C@H]1[C@H]3CCC(=O)[C@@]3(C)CC[C@@H]12`, the Potency in [9] is 11.8 µM (active); in assay [4], 4.69 µM (active). Besides, the Potency entry in assay [5], in [6] and in assay [7] was “inactive” each time.

As for `C[C@]12CC[C@H]3[C@@H](CCC4=CC(=O)CC[C@@]43C)[C@H]1CC[C@H]2OC(=O)CCC1CCCC1`, the Potency entry in assay [1] and in assay [7] was “inactive” in each case. Besides, the Potency in assay [4] is 23.5 µM (active).

Take `NC1=NC(=O)N2CC12` (configuration not stated): the Potency was 10.5 µM (active) in [1] and 9.35 µM (active) in assay [6]. Also, the Potency result in assay [7] and in [8] was “inactive” throughout.

For `O=C(Oc1ccc([N+](=O)[O-])cc1)N1CCN(Cc2cccc(Oc3ccccc3)c2)CC1`, in assay [5], the Potency entry was “inactive”. In addition, in assay [8], the Potency was 11.8 µM (active).

By viability is commonly meant the share of living cells, or the viability signal relative to a control. Take `CC(=Cc1csc(C)n1)[C@@H]1C[C@H]2O[C@]2(C)CCC[C@H](C)[C@@H](O)[C@@H](C)C(=O)C(C)(C)[C@@H](O)CC(=O)O1`: the viability in assay [9] is 80.2% (active). Besides, the Potency entry in [4], in assay [5], in assay [6], in assay [7] and in assay [8] was “inactive” in each case.

For `CC(=O)OCC1=C(C(=O)O)N2C(=O)[C@@H](N)[C@@H]2SC1`, the Potency entry in [5], in [6] and in [7] was “inactive” throughout.

Consider `CC1=NN=C(c2ccc(N)cc2)c2cc3c(cc2C1)OCO3`, for which the Potency in assay [9] was 14.8 µM (active). In addition, the Potency result in assay [3] and in [6] was “inactive” in each case.

With `Cc1c(N)nc([C@H](CC(N)=O)NC[C@@H](N)C(N)=O)nc1C(=O)N[C@H](C(=O)N[C@@H](C)[C@H](O)[C@@H](C)C(=O)N[C@@H](C(=O)NCCc1nc(-c2nc(C(=O)NCCC[S+](C)C)cs2)cs1)[C@@H](C)O)C(O[C@H]1O[C@H](CO)[C@H](O)[C@@H](O)[C@@H]1O[C@H]1O[C@H](CO)[C@@H](O)[C@H](OC(N)=O)[C@H]1O)c1cnc[nH]1` (some centres not stated), the Potency in assay [2] was 0.935 µM (active); in [7], 13.2 µM (active); in assay [8] it was 20.9 µM (active).

As to `CC(C)(O)C(=O)Nc1ccc([N+](=O)[O-])c(C(F)(F)F)c1`, the Potency in assay [1] was 23.5 µM (active); in [6], 5.26 µM (active); in [8] it was 9.35 µM (active). For the same compound, the Potency result in [5] and in assay [7] was “inactive” throughout.

Take `CCOP(=O)(OCC)C(C)NC(=O)N(CCCl)N=O` (configuration not stated): the Potency entry in [1], in assay [6] and in assay [7] was “inactive” each time.

As for `CCN(CC)C(=O)c1ccc(C2=CC3(CCNCC3)Oc3cccc(O)c32)cc1`, the Potency entry in [2], in assay [3], in assay [5], in assay [6] and in assay [7] was “inactive” in each case. Also, the Potency in assay [4] was 10.5 µM (active).

With `CC(C)[C@H]1C(=O)N[C@H](CO)Cc2c[nH]c3cccc(c23)N1C`, the Potency entry in [9], in assay [3], in [4], in [6] and in [7] was “inactive” throughout. Moreover, in assay [5], the Potency was 0.166 µM (active).
